Assay results as given in PubChem BioAssay AID646 (Vanderbilt High Throughput Screening Facility, 2007).
Hit rate of the full screen: of about 1,900 compounds, about 15 (0.8%) were called active. No stated cut-off is given here; in the data, active means luminescence above about 3900; inactive means the rest. The list is a sample of the results.

target: D(1A) dopamine receptor (Homo sapiens) (UniProt P21728); test: D1 receptor agonism without dopamine, confirmation, mechanism study for D1 allosteric modulator project, cell-based, HEK293 D1, CRE-luciferase, secondary assay 1 (AID 646); conditions: no dopamine, at 10 µM, stronger effect = higher value
Sequence (P21728 whole entry, looked up): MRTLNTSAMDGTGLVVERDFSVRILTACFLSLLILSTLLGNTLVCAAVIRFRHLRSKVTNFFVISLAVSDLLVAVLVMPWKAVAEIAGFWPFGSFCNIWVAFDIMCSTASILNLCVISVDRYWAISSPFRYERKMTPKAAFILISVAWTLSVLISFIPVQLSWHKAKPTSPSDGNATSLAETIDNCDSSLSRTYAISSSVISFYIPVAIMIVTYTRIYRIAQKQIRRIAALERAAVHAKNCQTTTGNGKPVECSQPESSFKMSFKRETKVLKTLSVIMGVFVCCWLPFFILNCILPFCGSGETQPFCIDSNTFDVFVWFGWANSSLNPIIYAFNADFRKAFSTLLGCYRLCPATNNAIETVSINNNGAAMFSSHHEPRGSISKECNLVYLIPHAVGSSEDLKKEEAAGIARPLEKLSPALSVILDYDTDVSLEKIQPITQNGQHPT

luminescence, inactive:
c1ccc(COc2nsnc2N2CCOCC2)cc1 1550, CCc1cc(=O)oc2cc(OCC(=O)N3CCCc4ccccc43)ccc12 1680, Cn1c(/C(C#N)=C2/CCCCCN2)nc2ccccc21 1800, COc1ccc(Nc2oc(-c3ccccc3Cl)nc2C#N)cc1 1750, CCOc1cc(C(=O)N2CCc3cc(OC)c(OC)cc3C2)ccc1OC(F)F 2710, CCOc1ccc(Nc2oc(Cc3ccccc3)nc2C#N)cc1 1910, CCOc1ccccc1C1CC(c2ccccc2)Nc2nc(N)nn21 (stereo not drawn) 1700, Cc1cc(C(F)(F)F)nn1-c1nc(-c2ccco2)cc(C(F)(F)F)n1 1710, c1ccc(-c2nnc3n2NC(c2ccc4c(c2)OCO4)S3)cc1 (stereo not drawn) 1610, CCOC(=O)c1cc2n(c1C)-c1ccccc1C2=O 1720, CCSc1nc(C)nc2c1oc1ccccc12 1590, CCCc1nc(N)nc2c1C(=O)CC(C)(C)C2 1560, CCOc1ccc(Cn2c(SCCCCC#N)nc3c2c(=O)n(C)c(=O)n3C)cc1OCC 1460, CC1CCN(c2nc3c(c(=O)[nH]c(=O)n3C)n2CCCc2ccccc2)CC1 1410, Cc1ccc(-c2nn(-c3ccccc3)cc2CN(Cc2ccccc2)C(=O)CCC(=O)O)o1 1420, CC(C)n1c(C(O)c2ccccc2)nc2ccccc21 (stereo not drawn) 1600, CCCn1c(=O)c2[nH]c(C3CCCC3)nc2n(CCC)c1=O 1560, Nc1ccc(S(=O)(=O)NC(=O)c2ccccc2)cc1 1560, O=c1cc(-c2ccccc2)nc(N2CCCCC2)[nH]1 1600, COC(=O)c1ccccc1NC(=O)C1CCN(S(=O)(=O)c2cc(OC)ccc2OC)CC1 1480, Cn1c(=O)c2cn(-c3cccc4ccccc34)cc2n(C)c1=O 1650, COc1ccc(-n2c(Cc3cccn3C)nnc2SCC(=O)Nc2cc(C)cc(C)c2)cc1 1500, COc1ccc(CCNC(=O)c2cc3sccc3n2C)cc1OC 1640, COc1ccc(-c2nnn(Cc3nc(N)nc(N4CCCCC4)n3)n2)cc1 1520, CN1CCN(CC(O)COCc2ccc3c(c2)OCO3)CC1 (stereo not drawn) 1670, COc1ncnc2sc3c(c12)CCCC3 1600, CC(C)C1C2=C(CC(C)(C)CC2=O)ON1c1ccccc1 (stereo not drawn) 1810, COC(=O)C(C)C1Sc2ccccc2NC1=O (stereo not drawn) 1730, N#Cc1c(N)sc2c1CCN(C(=O)OCc1ccccc1)C2 1760, CC(=O)OC(C)C[N+](C)(C)C (stereo not drawn) 1390, O=C(CSc1nnc2scc(-c3ccc(F)cc3)n12)NCc1ccco1 1730, COc1ccc(CCNc2ncnc3nc[nH]c23)cc1OC 1540, CCOc1ccc2[nH]c(=O)c(C(c3nnnn3CCOC)N3CCOCC3)cc2c1 (stereo not drawn) 1550, N#CCSc1nc2ccccc2c(=O)n1-c1ccccc1 1780, COC(=O)C1=C(C)NC2=C(C(=O)c3ccccc32)C1c1ccc(-c2ccc(C(=O)O)cc2)o1 (stereo not drawn) 1810, CCn1cc(C(=O)NCC2COc3ccccc3O2)c2cc(OC)c(OC)cc2c1=O (stereo not drawn) 1710, C/C(Cl)=C\Cn1c(Nc2cccc(C)c2)nc2c1c(=O)n(C)c(=O)n2C 1690, CN(C)c1nc(N)nc(CSc2nnnn2-c2cccc3ccccc23)n1 792, CCn1nc(C(=O)OCC(=O)N2c3ccccc3CC2C)c2ccccc2c1=O (stereo not drawn) 1520, CCC(=O)NC(=Nc1nc2ccccc2s1)NC(=O)CC 1420, CCOC(=O)c1cc(C)sc1NC(=O)C1CCC1 2190, COc1nc(NCc2ccc(Cl)cc2)nc(OC)n1 1580, COc1ccc(-c2nnco2)cc1OC 1540, CCOc1ccc2c(c1)cc(CN(C(=O)CC)C1CCCCC1)c1nnnn12 1650, CCn1c(=N)c(S(=O)(=O)c2ccc(F)cc2)cc2c(=O)n3ccccc3nc21 1820, Cn1c(=O)c2[nH]c(NCC3CCCO3)nc2n(-c2ccccc2)c1=O (stereo not drawn) 1520, O=C(NCc1ccccn1)c1ccc2nc(-c3ccco3)c(-c3ccco3)nc2c1 2040, CCn1ncc(C2=NOC(C(=O)Nc3ccccc3C(=O)OC)C2)c1C (stereo not drawn) 1280, COc1ccc(S(=O)(=O)N(C)CC(=O)Nc2ccc3c(c2)OCCO3)cc1OC 1540, CCOc1ccc(-c2nnn(CC(=O)N3CCN(c4ccc(OC)cc4)CC3)n2)cc1OCC 1540, CCCS(=O)(=O)N1CCC(C(=O)NCCc2ccc(OC)c(OC)c2)CC1 1810, Cc1ccc(C2CC(c3cccc(C)c3)n3nc(N)nc3N2)cc1 (stereo not drawn) 1850, CCCn1c(=NC(C)=O)c(C(=O)OCC)cc2c(=O)n3ccccc3nc21 1630, COc1ccc(S(=O)(=O)Nc2ccc(S(=O)(=O)N3CCCCC3)cc2)cc1OC 1540, CCOC(=O)/C=c1\s/c(=C\c2ccccc2OC)c(=O)n1CC(=O)N1CCOCC1 1600, FC(F)(F)c1cc(-c2ccco2)nc(N2CCOCC2)n1 1540, Cc1ccc(S(=O)(=O)c2c(N)n(C)c3nc4ccccc4nc23)cc1 1580, CC(=O)c1ccc(Oc2cc(C)nc(-n3nc(C)cc3C)n2)cc1 1560, CCCCc1c(O)nc2n(c1=O)CCS2 1610, CCNc1nc(NCC)nc(N(C)n2cnnc2)n1 1760, CCCSc1nc2c(c(=O)[nH]c(=O)n2C)n1CCc1ccccc1 1480, CCOc1cccc(-n2nnnc2-c2ccc(OC)cc2)c1 1540, COc1ccc(Nc2cc(C)nc(-n3nc(C)cc3C)n2)cc1 1750
